JMJD2A Tudor: JMJD2A Tudor domain (human) inhibition | AlphaScreen JMJD2A-Tudor / H3K4me3 peptide binding | Potency, µM (top dose mostly 114 µM), most hits filed as inhibitors | hit rate 4.4% among 390,000 | AID 504339; also: nearly all actives have a fitted effect of over 50% in size
BAZ2B block: blocks human BAZ2B; Potency, µM (series often up to 114 µM), actives largely listed as inhibitors; AlphaScreen BAZ2B-H3K14Ac peptide displacement; hit rate 4.4% among 360,000; Q9UIF8; AID 504333; also: nearly all actives have a fitted effect of over 60% in size
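Inhibition is scored as reduced AlphaScreen emission. The BAZ2B/b-H3(5-23)K14Ac complex (50 nM each) in PBS pH 7.4, 0.01% Tween-20 meets compound (up to 110 uM) for 30 min at RT before bead addition.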
PLK1 PBD inh: inhibitors of human PLK1 polo-box domain binding; P53350; Plk1 PBD binding of FITC phosphopeptide, fluorescence polarization; Potency, µM, usual class: inhibitors; hit rate 2.8% among 360,000; AID 720504; also: series mostly up to about 57 µM; nearly all actives have a fitted effect of over 65% in size
Target sequence (P53350 whole entry, looked up, the tested form may be a part): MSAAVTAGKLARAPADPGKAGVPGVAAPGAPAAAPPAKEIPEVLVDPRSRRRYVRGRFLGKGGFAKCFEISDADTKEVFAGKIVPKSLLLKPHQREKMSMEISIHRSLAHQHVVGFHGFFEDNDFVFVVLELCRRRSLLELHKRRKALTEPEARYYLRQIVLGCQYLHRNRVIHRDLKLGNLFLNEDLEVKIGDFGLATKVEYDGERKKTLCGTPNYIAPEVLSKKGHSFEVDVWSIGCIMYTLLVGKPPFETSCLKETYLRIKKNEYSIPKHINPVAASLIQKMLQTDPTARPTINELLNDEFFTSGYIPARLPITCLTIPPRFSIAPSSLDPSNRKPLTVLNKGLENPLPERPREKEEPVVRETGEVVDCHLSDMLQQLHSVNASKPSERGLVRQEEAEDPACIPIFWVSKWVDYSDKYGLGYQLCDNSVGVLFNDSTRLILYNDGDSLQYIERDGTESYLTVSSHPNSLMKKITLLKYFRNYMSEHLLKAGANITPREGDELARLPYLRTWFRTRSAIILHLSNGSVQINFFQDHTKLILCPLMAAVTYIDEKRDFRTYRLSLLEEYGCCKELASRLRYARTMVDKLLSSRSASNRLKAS
HP1b chromo inh: blocks HP1-beta chromodomain binding to methylated histone tails; AlphaScreen HP1-beta / biotin-H3K9me3 peptide binding; AID 540317; P83916; Potency, µM (doses to about 114 µM), actives largely listed as inhibitors; hit rate 0.56% among 390,000; also: nearly all actives have a fitted effect of over 70% in size
Target sequence (P83916 whole entry, looked up): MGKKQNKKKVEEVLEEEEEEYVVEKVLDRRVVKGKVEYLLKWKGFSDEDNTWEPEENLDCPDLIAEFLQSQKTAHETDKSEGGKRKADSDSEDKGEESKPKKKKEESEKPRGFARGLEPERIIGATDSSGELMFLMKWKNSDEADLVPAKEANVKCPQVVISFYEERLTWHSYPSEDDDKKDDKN
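Compound inhibition of the preformed complex between 50 nM HP1-beta and 50 nM biotinylated H3K9me3 peptide was read by AlphaScreen. Buffer was PBS pH 7.4 with 0.01% Tween-20. Incubations ran 30 min at room temperature, with 10 ug/mL donor/acceptor beads.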
G9a block: blocks human histone lysine methyltransferase G9a; Q96KQ7; G9a H3K9 monomethylation, AlphaScreen, 2 h; Potency, µM (titrated, usually from 102 µM), actives largely listed as inhibitors; hit rate 8.8% among 350,000; also: nearly all actives have a fitted effect of over 75% in size
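Methyltransferase reactions run at room temperature for 2 h (20 nM enzyme, 500 nM biotin-H3K9 peptide, 20 uM SAM) after a 15 min compound preincubation; product detected by AlphaScreen beads and anti-H3K9me1 antibody.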
PI5P4Ka inh: PI5P4K alpha (human) kinase inhibition. P48426. PI5P4Kalpha enzyme, ADP-Glo luminescence, 60 min; active compounds read low. max response, %. hit rate 1.2% among 330,000; active = max response of -50% or lower; inconclusive = between -30% and -50%; inactive = -30% or higher; also: value at the top dose of about 77 µM
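Compounds were pin-transferred onto PI5P4Kalpha and substrate in HEPES pH 7.4 buffer with EGTA, CHAPS and 5% DMSO. ATP (5 microM final) started the reaction, which ran 60 minutes at room temperature before ADP-Glo detection.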
Large screens that a line does not name were inactive. Only some compounds are listed: those with a hit (about 12% of all), similar ones and a draw of the others. Unless noted, calls follow the shape of the dose curve; as a rule, active = well fitted curve in the direction sought with a large enough effect; inconclusive = small, poorly fitted or top-dose-only effect, or another doubt; inactive = no such curve, though single readings can be large; an effect the other way counts as inactive or inconclusive.

COc1ccc(/C=C2\SC(=S)N(CCC(=O)NCCCn3ccnc3)C2=O)cc1	BAZ2B block 25µM, G9a block 56µM
Fc1cccc(Cl)c1C1SCc2nc3ccccc3n21 (stereo not drawn)	none (no result: JMJD2A Tudor, BAZ2B block, HP1b chromo inh, G9a block)
c1ccc2c(C3OCC4(CCCCC4)CO3)cccc2c1	none (no result: JMJD2A Tudor, BAZ2B block, HP1b chromo inh, G9a block)
Cc1cc(N2CCCC2)ccc1NC(=O)CN1C(=O)NC2(CCCCC2)C1=O	G9a block 3.55µM
COc1ccc(CCN2CC(C(=O)NCC(c3ccccc3)N(C)C)CC2=O)cc1OC (stereo not drawn)	none (no result: BAZ2B block, G9a block)
CN1CC(O)(C(O)C(O)C(O)CO)SC1=S (stereo not drawn)	PLK1 PBD inh 21µM (no result: JMJD2A Tudor, BAZ2B block, HP1b chromo inh, G9a block)
CCSc1nnc(NC(=O)C2CCCN(C(=O)c3ccc(Cl)cc3)C2)s1 (stereo not drawn)	none (no result: JMJD2A Tudor, BAZ2B block, HP1b chromo inh, G9a block)
COCCN(C(=O)CSc1nnc(-c2ccccc2F)o1)c1c(N)n(CC(C)C)c(=O)[nH]c1=O	G9a block inconclusive
O=C(O)c1cc(O)c2c(c1)[O][Bi][O]2	G9a block 1µM (no result: JMJD2A Tudor, BAZ2B block, PLK1 PBD inh, HP1b chromo inh, PI5P4Ka inh)
Cc1ccc(Cn2c(CO)cnc2SCC(=O)Nc2cccc(F)c2)cc1	BAZ2B block inconclusive, G9a block inconclusive (no result: PLK1 PBD inh, PI5P4Ka inh)
CCn1nc(C)c2c(-c3ccccc3)cc(=O)n(C(C)C(=O)NCc3ccc(C)cc3)c21 (stereo not drawn)	none (no result: PLK1 PBD inh, PI5P4Ka inh)
COc1cc(C(=O)NCC(c2cccs2)N2CCOCC2)cc(Br)c1OCc1ccccc1 (stereo not drawn)	none (no result: BAZ2B block, G9a block)
COc1ccc(N2C(=O)Cc3c2nc(N)c(C#N)c3N)cc1	none
Cc1ccc(NC(=S)NCc2ccccn2)cc1	JMJD2A Tudor inconclusive
COC(=O)c1ccc2[nH]c3c(c2c1)CC(C)CC3 (stereo not drawn)	JMJD2A Tudor inconclusive, BAZ2B block 25.1µM (no result: G9a block)
CCOC(=O)C1C(=O)C=C(c2ccc([N+](=O)[O-])cc2)CC1c1ccccc1 (stereo not drawn)	BAZ2B block inconclusive, HP1b chromo inh inconclusive, G9a block inconclusive
COC(=O)[C@H](CCSC)NC(=O)NCCc1ccccc1F	none (no result: PI5P4Ka inh)
Cc1nnc2sc(-c3ccc(-c4ccc(Cl)c(C(F)(F)F)c4)o3)nn12	JMJD2A Tudor inconclusive, PLK1 PBD inh inconclusive, G9a block 50µM
O=C(COC(=O)C(c1ccccc1)c1ccccc1)NCc1ccco1	BAZ2B block inconclusive
COc1ccc(CC(=O)N/N=C/c2ccc(-c3cccc(C(=O)O)c3)o2)cc1OC	G9a block 40µM
CCOC(=O)C1(C)/C(=N/Nc2ccc(S(N)(=O)=O)cc2)C(=O)C(=O)N1c1ccccc1 (stereo not drawn)	G9a block 35.5µM
Cc1sc2nc(CN3CCOCC3)[nH]c(=S)c2c1C	G9a block 39.8µM
COc1cc(NC(=NS(=O)(=O)c2ccccc2)c2ccccc2)ncn1	none (no result: BAZ2B block, G9a block)
O=S(=O)(c1ccc2ccccc2c1)N1CCN(c2ccc(O)cc2)CC1	JMJD2A Tudor 35µM, HP1b chromo inh inconclusive (no result: BAZ2B block, G9a block)
COc1ccccc1P(=O)(Cc1ccccc1[N+](=O)[O-])c1ccccc1 (stereo not drawn)	none
COc1ccc(CNC(=O)CN(C(=O)c2csnn2)c2ccc(F)cc2)cc1	none
Cc1ccc2nc(NCCc3ccccc3)c3nncn3c2c1	none
COc1ccc(/C(C)=N\Nc2nc(-c3ccccc3)cc(=O)[nH]2)cc1	JMJD2A Tudor inconclusive, G9a block 8.9µM
CCN(CC(=O)Nc1ccc(OC)cc1)CC(=O)Nc1ccc(Br)cc1F	none
CC1=NN(C(=O)c2c(Br)cnn2C)C(O)(C(F)(F)F)C1 (stereo not drawn)	PLK1 PBD inh 10.6µM (no result: G9a block)
O=[N+]([O-])c1cnccc1Nc1ccc(F)cc1	none
COc1ccc(C(=O)Nc2ccc(C(=O)N3CCCCC3)cc2)cc1OC	none
O=C(O)CC(NCc1ccco1)C(=O)OCCc1ccccc1 (stereo not drawn)	JMJD2A Tudor 6.3µM, G9a block 32µM
O=C(O)c1cc(N/N=C/c2ccc(N3CCOCC3)s2)ccc1Cl	JMJD2A Tudor 45µM, BAZ2B block 50µM, PLK1 PBD inh inconclusive, HP1b chromo inh inconclusive, G9a block 2.2µM, PI5P4Ka inh -56
Cc1ccc(S(=O)(=O)N2CCCCC2C(=O)Nc2ccc(N(C)C)cc2)cc1 (stereo not drawn)	JMJD2A Tudor 50µM, HP1b chromo inh inconclusive (no result: BAZ2B block, G9a block)
O=c1c2cccnc2n(-c2ccccc2)n1Cc1ccc(Cl)cc1	PLK1 PBD inh 26.7µM
Oc1ccc2ccccc2c1CNc1ccccc1	JMJD2A Tudor inconclusive, PLK1 PBD inh 3.36µM (no result: BAZ2B block, G9a block)
COc1ccc(NS(=O)(=O)c2ccc(OC)c3ccccc23)cn1	JMJD2A Tudor 79µM, PLK1 PBD inh inconclusive, HP1b chromo inh inconclusive
O=C(NC1CCSc2ccccc21)c1ccc([N+](=O)[O-])cc1 (stereo not drawn)	none
COc1ccc(O[C@H]2C=C[C@@H](c3ccccc3)O[C@@H]2COC(=O)CC/C(C)=N/OC[C@@H](O)[C@H]2O[C@@H]3OC(C)(C)O[C@@H]3[C@H]2O)cc1	BAZ2B block inconclusive, G9a block 79.4µM (no result: JMJD2A Tudor, PLK1 PBD inh, HP1b chromo inh, PI5P4Ka inh)
CC1(C)CC2CC(C)(CN2C(=O)COC(=O)c2ccc(NC(=O)CC#N)cc2)C1 (stereo not drawn)	none (no result: BAZ2B block, G9a block)
NS(=O)(=O)c1ccc(NC(=S)NC2CCCC2)cc1	G9a block 8.91µM
Cc1ccc(NC(=O)C(=O)Nc2ccc(C)cn2)nc1	none
CCc1ccccc1NC(=O)c1cc2nc(-c3ccc(Br)cc3)cc(C(F)(F)F)n2n1	none (no result: PLK1 PBD inh, PI5P4Ka inh)
C=CC(=O)N(CCC)C(c1ccccc1)c1ccccc1OC (stereo not drawn)	none
NC(=O)c1c(NC(=O)c2ccncc2)sc2c1CCCC2	G9a block inconclusive
CC(C)(C)c1ccc(C(=O)NC(=S)Nc2sc3c(c2C#N)CCC3)cc1	JMJD2A Tudor inconclusive, PLK1 PBD inh inconclusive, HP1b chromo inh inconclusive, G9a block inconclusive
O=C1c2ccccc2NC2(CCCC2)N1O	G9a block 35µM
Cc1[nH][nH]c(=O)c1C(c1ccc(O)c([N+](=O)[O-])c1)c1c(C)[nH][nH]c1=O	G9a block inconclusive
CN(Cc1ccccc1)c1ncnc2ccc(Br)cc12	JMJD2A Tudor inconclusive, PLK1 PBD inh 2.7µM, PI5P4Ka inh inconclusive
Cc1ccc(C(=O)n2nc(-c3ccco3)nc2N)cc1	none
